Source: PubChem BioAssay
CYP2C19 activ = cytochrome P450 2C19 (human) activation; recombinant CYP2C19, luciferin-H EGE luminescence; stronger effect = higher value; 0 = fully inhibited enzyme, 1 = untreated enzyme; P33261; activation factor at 5 µM; 96,000 tested, under 10 active;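 active = activation factor of at least 2 at 5 µM in the primary screen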;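 also: 0 = wells with 2.5 mM tranylcypromine and 1 = vehicle-only wells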
CYP2C9 act = increases human cytochrome P450 2C9 activity; actives 1.4% (n = 96,000); recombinant CYP2C9, luciferin-H conversion, luminescence; stronger effect = higher value; factor 1 = untreated enzyme, 0 = blocked; P11712; activation factor at 5 µM;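 active = activation factor of 2 or more for CYP2C9 at a 5 µM dose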;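 also: 0 = sulfaphenazole-blocked wells and 1 = vehicle-only wells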
CYP2C19 inh = human CYP2C19 inhibition; CYP2C19 Supersomes, luciferin-H EGE luminescence, 30 min; inhibition, % at 5 µM; P33261; AID 778; actives 21% (n = 96,000);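 active = CYP2C19 inhibition above a set limit at 5 µM in the primary screen, cut at about 50% in these data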;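 also: plate controls were negative control wells for no effect and 2.5 mM tranylcypromine positive control for full effect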
CYP2C9 inh = inhibitors of human CYP2C9; P11712; CYP2C9 Supersomes, luciferin-H conversion, luminescence; inhibition, % at 5 µM; actives 20% (n = 96,000); AID 777;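 active = blocking of liver enzyme CYP2C9 beyond about 50% at 5 µM, limit read from the data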
Cav32 inh = blocks human Cav3.2 T-type calcium channel. O95180. Cav3.2-expressing cells, Fluo-4 calcium fluorescence FDSS; stronger effect = lower value. B-score at 10 µM. AID 449739. actives 4% (n = 100,000);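 active = single-dose well whose peak fluorescence ratio is a statistical outlier from its plate by either plate-standardised score or position-corrected B-score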
Target sequence (O95180 whole entry, looked up): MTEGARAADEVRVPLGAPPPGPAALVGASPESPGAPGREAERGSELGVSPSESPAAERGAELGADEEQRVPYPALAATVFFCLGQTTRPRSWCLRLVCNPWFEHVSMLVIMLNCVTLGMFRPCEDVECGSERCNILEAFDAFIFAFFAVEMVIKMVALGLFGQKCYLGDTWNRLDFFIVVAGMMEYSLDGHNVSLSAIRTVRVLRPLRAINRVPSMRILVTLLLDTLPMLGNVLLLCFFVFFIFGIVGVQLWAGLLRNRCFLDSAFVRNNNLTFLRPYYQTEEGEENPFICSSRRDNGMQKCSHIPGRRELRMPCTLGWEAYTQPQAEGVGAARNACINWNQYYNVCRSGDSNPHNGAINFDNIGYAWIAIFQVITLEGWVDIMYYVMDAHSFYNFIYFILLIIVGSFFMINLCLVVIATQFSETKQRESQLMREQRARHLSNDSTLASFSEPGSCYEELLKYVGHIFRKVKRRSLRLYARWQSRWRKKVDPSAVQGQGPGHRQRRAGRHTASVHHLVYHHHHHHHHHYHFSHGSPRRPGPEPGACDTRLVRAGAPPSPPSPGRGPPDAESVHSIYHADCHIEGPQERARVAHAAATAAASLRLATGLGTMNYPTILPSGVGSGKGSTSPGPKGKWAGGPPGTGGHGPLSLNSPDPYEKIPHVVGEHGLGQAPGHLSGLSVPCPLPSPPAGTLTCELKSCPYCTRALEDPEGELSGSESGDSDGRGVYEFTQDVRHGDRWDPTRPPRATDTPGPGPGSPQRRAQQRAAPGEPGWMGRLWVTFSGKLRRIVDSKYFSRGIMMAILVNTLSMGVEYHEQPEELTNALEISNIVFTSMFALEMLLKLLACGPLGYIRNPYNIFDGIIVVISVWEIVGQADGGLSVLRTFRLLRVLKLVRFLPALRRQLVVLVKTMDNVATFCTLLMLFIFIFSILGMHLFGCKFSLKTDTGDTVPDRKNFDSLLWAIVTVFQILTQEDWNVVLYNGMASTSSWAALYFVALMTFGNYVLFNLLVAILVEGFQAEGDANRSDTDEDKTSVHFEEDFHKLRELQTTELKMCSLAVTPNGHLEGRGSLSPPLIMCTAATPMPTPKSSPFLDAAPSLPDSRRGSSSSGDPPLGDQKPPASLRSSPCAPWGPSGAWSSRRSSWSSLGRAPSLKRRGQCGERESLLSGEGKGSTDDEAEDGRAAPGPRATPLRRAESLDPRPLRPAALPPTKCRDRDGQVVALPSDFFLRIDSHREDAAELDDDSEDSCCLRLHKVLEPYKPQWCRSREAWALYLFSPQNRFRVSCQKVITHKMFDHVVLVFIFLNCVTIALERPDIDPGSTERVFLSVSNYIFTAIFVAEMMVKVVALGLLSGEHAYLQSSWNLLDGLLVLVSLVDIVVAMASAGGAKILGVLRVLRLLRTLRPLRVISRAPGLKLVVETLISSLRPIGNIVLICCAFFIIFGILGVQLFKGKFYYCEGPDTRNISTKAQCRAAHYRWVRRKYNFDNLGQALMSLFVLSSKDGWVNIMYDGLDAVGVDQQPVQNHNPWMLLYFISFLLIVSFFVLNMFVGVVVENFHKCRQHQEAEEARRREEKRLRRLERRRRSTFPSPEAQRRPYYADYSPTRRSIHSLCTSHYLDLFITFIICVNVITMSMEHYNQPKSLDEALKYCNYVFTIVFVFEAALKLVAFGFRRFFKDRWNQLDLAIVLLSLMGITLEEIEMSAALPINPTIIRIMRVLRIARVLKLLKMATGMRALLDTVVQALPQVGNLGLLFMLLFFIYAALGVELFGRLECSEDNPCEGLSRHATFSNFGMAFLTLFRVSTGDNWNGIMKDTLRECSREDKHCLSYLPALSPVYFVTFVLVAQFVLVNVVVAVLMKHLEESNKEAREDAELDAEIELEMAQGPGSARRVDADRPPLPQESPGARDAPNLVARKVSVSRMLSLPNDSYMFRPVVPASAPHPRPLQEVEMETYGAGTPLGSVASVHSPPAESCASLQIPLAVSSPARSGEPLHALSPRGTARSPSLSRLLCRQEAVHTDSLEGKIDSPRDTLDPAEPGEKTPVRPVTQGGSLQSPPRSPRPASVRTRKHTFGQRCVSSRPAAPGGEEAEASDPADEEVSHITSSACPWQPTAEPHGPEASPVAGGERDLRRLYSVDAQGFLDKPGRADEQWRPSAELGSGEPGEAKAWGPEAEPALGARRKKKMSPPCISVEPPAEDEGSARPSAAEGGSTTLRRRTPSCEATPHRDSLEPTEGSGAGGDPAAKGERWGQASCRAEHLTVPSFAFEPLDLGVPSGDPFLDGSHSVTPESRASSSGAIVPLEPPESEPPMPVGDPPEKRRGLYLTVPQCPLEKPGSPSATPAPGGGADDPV
Starred values were filed as active, the others as inactive; / = not tested or not shown. Most compounds without a hit are left out; they make up all but 27% or so of the library.

SMILES	CYP2C19 activ	CYP2C9 act	CYP2C19 inh	CYP2C9 inh	Cav32 inh
N#Cc1c(N)nc(SCC(=O)NC2CCCCC2)c(C#N)c1-c1ccc(Cl)cc1	1.1	1.1	-5.0	-10.1	-0.0252
CCCNC(=O)CC1Sc2ccccc2NC1=O (stereo not given)	0.7	2.4*	29.9	-136.1	-0.147
Cc1ccccc1C(NC(N)=O)c1ccccc1 (stereo not given)	0.1	0.7	94.9*	28.8	1.67
COc1ccccc1-c1nnc2sc(-c3cc4ccccc4o3)nn12	0.7	0.7	33.2	34.5	/
COc1ccccc1CNC(=O)COC(=O)c1n[nH]c2ccccc12	0	2.3*	97.4*	-133.9	-2.43
COc1cc(OC)cc(-n2nnnc2SCC(=O)NC2CCCC2)c1	0.9	3.1*	13.8	-206.2	-0.0424
O=C(CN(C1CCCCC1)S(=O)(=O)c1ccc(Cl)cc1)N1CCOCC1	1	0.7	3.0	26.8	0.478
CCOC(=O)/C(C#N)=C/c1cc(C)n(-c2ccc(C)cc2)c1C	0.8	0.4	15.7	55.1*	0.927
Brc1ccc(-c2noc(CCc3ccccc3)n2)o1	0.5	0.9	47.4	10.2	-0.748
N#CC1(c2ccccc2)CCCN1C(=O)c1ccc(Br)cc1 (stereo not given)	0.4	0.4	64.3*	59.9*	-0.391
COc1cccc2sc(Nc3nnc(-c4ccccc4Cl)o3)nc12	1	1.2	-4.3	-19.8	/
CCCCOc1ccc(-c2nnn(C(C)C(=O)OCC)n2)cc1 (stereo not given)	0.5	0.3	49.2	68.0*	-0.933
COCCn1c(CNc2ccc(F)cc2)nnc1SCC(=O)Nc1ccc(OC)cc1OC	1.1	1.1	-10.2	-10.3	0.839
COc1cc(OC)c(C2=NOC(C(=O)NCCc3ccccc3)C2)cc1Cl (stereo not given)	0.4	1.3	61.5*	-28.3	0.0835
Cc1nnc(NC(=O)Cn2cnc3c2c(=O)n(C)c(=O)n3C)s1	/	/	/	/	0.322
O=C(CSc1n[nH]c(-c2ccc(S(=O)(=O)N3CCCCC3)cc2)n1)Nc1nccs1	1	0.1	3.6	87.1*	-0.524
CCOC(=O)Cn1c(=O)n(Cc2ccco2)c(=O)c2ccc(C(=O)NC3CCCC3)cc21	0.6	0.5	38.7	48.5	-0.147
Cc1ccc(N2CC(C(=O)N/N=C/c3cccc([N+](=O)[O-])c3)CC2=O)cc1 (stereo not given)	0.7	0.6	25.3	35.5	-1.27
O=C(NC1CCCCC1)C(c1ccncc1)N(C(=O)Cn1nnc(-c2cccs2)n1)C1CCCC1 (stereo not given)	/	/	/	/	1.22
CCOc1cc(-c2cc(-c3ccc(N)cc3)nc(N)c2C#N)ccc1O	0.3	0.1	69.5*	88.8*	0.188
CC(C)N1C(=O)CCC1C(=O)NC1CCCC1 (stereo not given)	1	0.8	-2.3	22.3	-0.769
CC(NC(=O)COc1ccc(/C=N/NC(=O)C(=O)Nc2ccccc2Br)cc1)c1ccccc1 (stereo not given)	0.5	0.3	46.9	68.7*	-2.6
COc1ccc(C(O)(C(=O)NNc2ccc(C)cc2)c2cccs2)cc1 (stereo not given)	0.2	0.8	76.8*	24.1	-0.136
O=C(CSc1nc2ccccc2[nH]1)NCCN1CCCCC1	1.1	1	-5.0	3.9	-0.831
CC(C)C(NC(=O)C1CCCCC1)C(=O)Nc1ccncc1 (stereo not given)	0	0.1	95.9*	92.2*	/
SMILES	CYP2C19 activ	CYP2C9 act	CYP2C19 inh	CYP2C9 inh	Cav32 inh
COC(=O)c1ccc2c(=O)n(CCCCCC(=O)NCc3ccc4c(c3)OCO4)c(=O)[nH]c2c1	0.8	0.5	23.1	51.9*	-0.0333
Cc1cc2cc(C(c3nnnn3Cc3ccco3)N3CCc4ccccc4C3)c(=O)[nH]c2cc1C (stereo not given)	1	0.9	4.4	7.6	0.339
CCOc1cccc(N(C(=O)Cc2cccs2)C(C(=O)NC2CCCCC2)c2cccn2C)c1 (stereo not given)	/	/	/	/	-4.1*
CCOC(=O)NCc1ccc(S(=O)(=O)Nc2c(C)cccc2C)cc1	0.3	0.7	74.7*	29.0	-0.335
O=C1CC(C(=O)O)c2ccccc2N1 (stereo not given)	0.9	0.9	5.4	6.5	-0.481
COc1ccc(CN2CCN(C(=O)CC(C)C)CC2)c2ccccc12	0.5	0.9	52.5*	9.8	-0.717
Cc1c(NC(=O)C2CC(c3c(F)cccc3Cl)=NO2)c(=O)n(-c2ccccc2)n1C (stereo not given)	1.1	1.1	-5.4	-9.8	1.87
Cc1c(C(=O)NCCc2ccccc2)oc2ccc(S(=O)(=O)N3CCC4(CC3)OCCO4)cc12	0.4	0.1	62.6*	86.7*	-3.08
O=C(Nc1ccccc1)OC1C2CCC1C(N1CCCCC1)CC2 (stereo not given)	0.8	0.9	18.2	12.6	0.0799
COc1ccc(C(OC(=O)c2ccco2)C(=O)NC2CCCCC2)cc1 (stereo not given)	/	/	/	/	-0.442
Cc1ccc(C(=O)Oc2ccccc2C(=O)N2CCOCC2)cc1	/	/	/	/	0.936
Cc1ccc(-c2nc3cnccn3c2Nc2c(C)cccc2C)o1	0	0.4	99.2*	63.2*	-3.34
Cc1nc(C(=O)Nc2ccc(F)cc2)nn1-c1ccc([N+](=O)[O-])cc1	1	0.8	4.6	19.6	0.114
CCCn1c(SCC(=O)Nc2nonc2C)nnc1-c1ccoc1C	0.5	1	53.8*	-1.4	1.06
CCOC(=O)c1oc2ccccc2c1NC(=O)COc1cccc(OC)c1	0.9	0.8	8.6	19.5	-0.0665
CCC(C)c1ccc(OCC(=O)Nc2ccc(Cl)cn2)cc1 (stereo not given)	0.7	0.8	32.5	20.7	0.623
NC(=O)c1ccccc1NC(=O)/C=C/C(=O)O	0.9	1	6.9	2.5	0.0222
O=C(COC(=O)c1cccc(S(=O)(=O)N2CCOCC2)c1)Nc1ncc(C(F)(F)F)cc1Cl	0.7	0.8	26.7	22.0	0.534
CCCCNC(=O)CCCn1c(=S)[nH]c2cc3c(cc2c1=O)OCO3	0.9	0.4	14.9	59.1*	/
Cc1cc(NCCCN(C)C)n2nc(-c3cccs3)cc2n1	/	/	/	/	0.857
COc1ccccc1S(=O)(=O)Cc1ccc(C(=O)N2CCN(c3ccccn3)CC2)o1	0.5	0.5	53.3*	51.4*	0.527
COc1ccc(C(=O)Nc2cccc(C(C)=O)c2)cc1OC	0.6	0.9	40.6	9.0	-0.249
CCOc1cc(C2CC(=O)NC(SCC)=C2C#N)ccc1O (stereo not given)	0.7	0.7	32.6	26.9	0.961
Cn1cccc1Cc1nnc(SCC(=O)Nc2ccc(F)cc2F)n1-c1ccc(F)cc1	0.5	0.4	51.9*	57.9*	-4.52*
C#CCCOC(=O)N1C2=NC(C(=O)OC)=C(C(=O)OC)[C@@H]3N(C)c4ccccc4[C@]23C[C@H]1CO	/	/	/	/	0.271
